This is a sample that favours compounds with a hit; in the whole collection about 4.7% have one here.
D1 ag: human D1 receptor agonism. P21728. HEK293 T-REx D1 cells, calcium flux, agonist mode. actives 1% (n = 360,000). activation, % at 2 µM. AID 504660
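Agonism was scored from calcium flux recorded over 180 s (1 read/s) after pintool compound addition, following a 10-cycle baseline. Cells were inducible force-coupled HEK293 TREx D1, plated overnight at 30 C and loaded with no-wash calcium dye.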
D1 PAM: human D1 dopamine receptor positive modulation; P21728; HEK293 TREx D1 cells, calcium flux, dopamine EC20 potentiation; potentiation, % at 10 µM; actives 0.036% (n = 360,000); in the data active = potentiation above about 30%
TRHR enhancer: TRH receptor (human) allosteric enhancement | P34981 | TRHR cells, fluo-8 calcium fluorescence, EC20 TRH enhancement | enhancement, % at 2 µM | actives 0.66% (n = 360,000); in the data active = enhancement above about 30%
Target sequence (P34981 whole entry, looked up): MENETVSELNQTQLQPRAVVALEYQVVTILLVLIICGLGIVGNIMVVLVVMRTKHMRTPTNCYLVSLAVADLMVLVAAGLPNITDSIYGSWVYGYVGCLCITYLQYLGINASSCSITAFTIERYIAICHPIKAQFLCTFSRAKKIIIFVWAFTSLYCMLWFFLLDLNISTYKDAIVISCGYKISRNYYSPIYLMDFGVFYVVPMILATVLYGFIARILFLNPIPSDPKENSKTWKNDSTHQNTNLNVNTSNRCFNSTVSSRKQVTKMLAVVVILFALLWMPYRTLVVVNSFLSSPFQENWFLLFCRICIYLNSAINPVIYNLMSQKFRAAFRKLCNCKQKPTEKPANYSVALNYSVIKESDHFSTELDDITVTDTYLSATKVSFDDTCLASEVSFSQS
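TRHR-expressing cells loaded with fluo-8 calcium dye were read kinetically (ex 480/em 530) during compound addition, then stimulated with an EC20 of TRH (10 nM final). Enhancement of the Gq-mediated intracellular calcium response was scored.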
TRHR agonist: TRH receptor (human) agonism; activation, % at 2 µM; P34981; actives 0.18% (n = 360,000); TRHR cells, calcium flux fluo-8, FDSS agonist mode
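Fluo-8-loaded TRHR cells; 10 s baseline, compound added, kinetic Ca2+ fluorescence read 1/s, agonist mode.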
D1 antagonist: human D1 dopamine receptor antagonism; activity change, negative = inhibition, % at 10 µM; AID 504652; HEK293 TREx D1 cells, calcium flux, dopamine EC80; stronger effect = lower value; actives 3.2% (n = 360,000); P21728; in the data active = activity change below about -30%
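Calcium flux readout: force-coupled, inducible Hek293 Trex D1 line, cells induced overnight at 30 C with tetracycline, dye-loaded 30–90 min at RT. Antagonism scored against EC80 dopamine challenge given 180 s after compound.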
Each line names hits and unclear results; the compound was inactive in the other large screens; ! = a repeat was not active. Rule as the data show it, unless noted: active = activation above about 30%; inactive = the rest.

O=C(NCCCN1CCN(CCCNC(=O)c2cccc([N+](=O)[O-])c2)CC1)c1cccc([N+](=O)[O-])c1	none
Cc1c(C(=O)Nc2ccc(F)c(Cl)c2)sc2nc3n(c(=O)c12)CCC3	none
COc1cccc(OCCNCc2ccccc2)c1	D1 PAM 33.6
CCCc1cc(C(=O)Nc2cc(Br)ccc2O)no1	D1 ag 40
COc1ccc(-c2nc3ccccc3o2)cc1NC(=O)c1cccnc1	none
COc1ccc(NC(=O)CC2C(=O)N(c3cccc(OC)c3)C(=O)N2Cc2cccnc2)cc1 (configuration not stated)	D1 antagonist -65
Cc1ccc(CC(=O)N/N=C/c2ccc3c(c2)OCO3)cc1	none
COc1cc(C#N)c(NC(=S)N2CCOCC2)cc1OC	none
COc1ccc(Cn2ccnc2SCC(=O)Nc2ccccc2OC)cc1	none
Cc1ccc(NC(=O)Nc2ccon2)cc1Cl	D1 antagonist -31
CC(C)[C@H]1C(=O)Nc2ccccc2N1C(=O)N[C@@H](Cc1ccccc1)C(=O)N[C@@H](Cc1ccccc1)C(=O)O	D1 antagonist -31.3
O=C(CCNS(=O)(=O)c1cccs1)Nc1ccccc1F	none
CCCCCCCOC(=O)C[N+](C)(C)CCOC1CC2CCC1(C)C2(C)C (configuration not stated)	D1 ag 131
Cc1ccc(S(=O)(=O)NC(=O)C2CCCCC2)cc1	D1 antagonist -36.1
O=C1c2ccccc2N2C(=O)c3ccccc3C2N1Cc1ccco1 (configuration not stated)	D1 antagonist -49.8
O=C(COC(=O)c1ccc(CO)cc1)c1ccc(S(=O)(=O)N2CCCCC2)cc1	D1 antagonist -31.6
CC1CCCN(Cc2c(O)ccc3c(=O)c(-c4ccccc4Cl)c(C(F)(F)F)oc23)C1 (configuration not stated)	none
CCCc1cc(C(=O)Nc2cc(Cl)ccc2O)no1	none
O=C(CCNC(=O)c1ccc(Cl)cc1)Nc1ccc(F)cc1F	D1 antagonist -47
COc1ccc(CNCC(O)COc2ccc(C(C)(C)c3ccccc3)cc2)cc1 (configuration not stated)	D1 ag 33
Cc1cccc(NC(=O)Cn2nnc(C(=O)NCc3cccs3)c2N)c1	none
CC1CCCCN1C(=O)CSc1n[nH]c(-c2ccccc2)n1 (configuration not stated)	D1 antagonist -31
CC(=O)n1nc(-c2cccnc2)nc1NCc1ccc(F)cc1	none
O=[N+]([O-])c1ccc(CN2CCN(c3ccc(Cl)cc3)CC2)o1	D1 antagonist -32
Cc1cccc2sc(N(CCCN(C)C)C(=O)COc3ccccc3)nc12	D1 ag 64
Cc1cccc(N(C)S(=O)(=O)c2c(C)[nH]c(C)c2C(=O)N2CCCC2)c1	none
COc1cc(/C(C)=N/Nc2ccc(C(=O)O)cc2)cc(OC)c1OC	none
Cc1ccn2cc(-c3ccc(NC(=O)c4ccco4)cc3)nc2c1	D1 antagonist -33
CCOC(=O)c1c(NC(=O)CSc2nnc(-c3ccccc3)o2)sc(C(C)=O)c1C	none
COc1cc(O)oc1C=Nc1ccc(C(=O)O)cc1	D1 antagonist -79.0
Cc1c(CC(Cl)(Cl)Cl)c2c(n1O)CC(C)(C)CC2=O	D1 antagonist -46
CCCN(CCC)CC(O)Cn1c2ccccc2c2ccccc21 (configuration not stated)	D1 ag 31
O=C(N/N=C/c1ccc([N+](=O)[O-])cc1)c1cccnc1	none
CC(C)n1nccc1NC(=O)Nc1ccccc1	none
COc1ccc(-c2cc(-c3cccs3)c(C#N)c(SCC(=O)NCc3ccccc3OC)n2)cc1	D1 antagonist -35.7
CCNCc1cc(Cl)c(OCc2ccccc2)c(OCC)c1	D1 ag 55
CCN1C(=O)C(CC(=O)Nc2ccc(OC)cc2)N(CCCN2CCN(c3ccc(F)cc3)CC2)C1=S (configuration not stated)	D1 antagonist -43.1
Cc1ccc(N2CCN(Cc3nnc(-c4ccc5c(c4)OCO5)o3)CC2)c(C)c1	D1 antagonist -30

Screens deposited in PubChem BioAssay by National Center for Advancing Translational Sciences (NCATS).
